Assay results published in the OligoGym collection.

Legend:
Assay in all cases: pooled miR-30 sensor sort-seq; sequence = guide strand
Conditions in all cases: shRNA
[1] = molecular target: CNN2
[2] = molecular target: CNOT1
[3] = molecular target: COG2
[4] = molecular target: CNTD1
Further: reference of the scale not given here.

## TAAGATAGTTCCATCCTTCAGG
[1]
  sensor-assay potency score (higher = more potent): -0.219

## TTGTCGGTTCCCAGCTTGGTAT
[1]
  sensor-assay potency score (higher = more potent): -1.75

## ATGAGTGTGCATAAGATAGTTC
[1]
  sensor-assay potency score (higher = more potent): -0.603

## TTATATGTAACTCTTTATCAGG
[2]
  sensor-assay potency score (higher = more potent): -0.895

## TTGAACAGCATGAAACTGTAAC
[3]
  sensor-assay potency score (higher = more potent): -0.748

## TCTCTTATTATCTCTTGGCTGG
[4]
  sensor-assay potency score (higher = more potent): -0.35
